# Measurements reported in the supplement of paper PMC12024424.
# Tested on: Staphylococcus aureus Sa2 (MRSA, cystic fibrosis isolate)
# Test: growth reduction vs untreated control (OD550); higher = stronger antibacterial activity
# Settings: 0.1 mM; 24 h
# Protocol: (§1)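 Single-dose screen of the MedChem Express Drug Repurposing Library (0.1 mM, 1% DMSO) against planktonic MRSA S. aureus Sa2 (CF isolate) in TSB in 96-well plates, 37 °C aerobic, 24 h. Assays were run in triplicate and repeated twice.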
row,Structure (SMILES),growth reduction
1,CC1=C(/C=C/C(C)=C/C=C/C(C)=C/C(=O)Nc2ccc(O)cc2)C(C)(C)CCC1 [Fenretinide],100%
2,C=C[C@@H]1C[C@]1(NC(=O)[C@@H]1C[C@@H]2CN1C(=O)[C@H](C(C)(C)C)NC(=O)O[C@@H]1C[C@H]1CCCCCc1nc3ccc(OC)cc3nc1O2)C(=O)NS(=O)(=O)C1CC1 [Grazoprevir],100%
3,CC1(S(=O)(=O)O)CC(=O)c2ccccc2C1=O (stereo unspecified) [Menadione bisulfite (sodium)],99.5%
4,Cc1ncc(NC(=O)c2ccc(CN3CCN(C)CC3)c(C(F)(F)F)c2)cc1Nc1nccc(-c2cccnc2)n1 [Flumatinib],100%

# Tested on: Staphylococcus aureus Sa2 (MRSA, cystic fibrosis isolate)
# Test: growth reduction vs untreated control (viable cell count); higher = stronger antibacterial activity; extreme values may be limits of the assay
# Settings: 0.1 mM; 24 h
# Protocol: as §1
row,Structure (SMILES),growth reduction
1,CSc1ccc(C(=O)/C=C/c2cc(C)c(OC(C)(C)C(=O)O)c(C)c2)cc1 [Elafibranor],95%
2,CC/C(=C(/CC)c1ccc(O)cc1)c1ccc(O)cc1 [Diethylstilbestrol],100%
3,Cc1c(C)c2c(c(C)c1O)CCC(C)(COc1ccc(CC3SC(=O)NC3=O)cc1)O2 (stereo unspecified) [Troglitazone],100%
4,C#C[C@]1(O)CC[C@H]2[C@@H]3CCc4cc(O)ccc4[C@H]3CC[C@@]21C [Ethynyl Estradiol],100%
5,OC1(c2ccc(Cl)c(C(F)(F)F)c2)CCN(CCCC(c2ccc(F)cc2)c2ccc(F)cc2)CC1 [Penfluridol],100%
6,O=c1[nH]cc(F)c(=O)[nH]1 [5-Fluorouracil],100%
7,COc1ccc(Cl)c(Nc2nc3ccccc3nc2NS(=O)(=O)c2cccc(NC(=O)C(C)(C)N)c2)c1 [Pilaralisib],100%
